Entries with a potency or affinity are not part of this list. Inconclusive results are not listed. Active and inactive are the calls of the source.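 The calls were made as follows, unless noted: active = signal-lowering compounds whose fitted half-maximal concentration is at or below twice the top tested dose in every run; inconclusive = runs disagree, flat 30 to 70% inhibition, or poor curve fit; inactive = the rest.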

One experiment can be described thus: IOSE-T80 viability loss, PAX8-independent line – cell-based, cherry-pick, selectivity assay for PAX8 inhibitor project, dose response (AID 687032;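 active = fitted half-maximal concentration for viability loss no higher than twice the top valid dose, in every repeat run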;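 also: cells exposed to compound for 96 h before reading; 0% = neutral control wells and -100% = 2 µM mitoxantrone kill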). Particulars: CellTiterGlo ATP luminescence, 96 h; series mostly up to 35 µM; activity change, negative = viability loss: at the top concentration.
As to `C[C@@H]1CCCCO[C@H](CN(C)C(=O)Nc2ccc(C(F)(F)F)cc2)[C@@H](C)CN([C@@H](C)CO)C(=O)c2cc(NC(=O)Nc3ccc(C(F)(F)F)cc3)ccc2O1`, the “activity change, negative = viability loss” value is 9.32% (inactive). As to `CC(C)NC(=O)N(C)C[C@H]1OCCCC[C@@H](C)Oc2ccc(NC(=O)Nc3ccc(C(F)(F)F)cc3)cc2C(=O)N([C@@H](C)CO)C[C@H]1C`, the “activity change, negative = viability loss” value was 3.16% (inactive). In the case of `C[C@@H]1CN([C@H](C)CO)C(=O)c2cc(NC(=O)Nc3cccc4ccccc34)ccc2O[C@@H]1CN(C)C(=O)Nc1cccc2ccccc12`, the “activity change, negative = viability loss” value is 24.5% (inactive). The same measure, in the same setting: the result for `C[C@@H]1CN([C@H](C)CO)C(=O)c2cccc(NC(=O)Nc3cccc4ccccc34)c2O[C@@H]1CN(C)S(=O)(=O)c1ccc(Cl)cc1` reads 14% (inactive); that for `C[C@H]1CCCCO[C@H](CN(C)Cc2ccc(C(F)(F)F)cc2)[C@@H](C)CN([C@@H](C)CO)C(=O)c2cc(NS(=O)(=O)c3ccc(F)cc3)ccc2O1`, 9.87% (inactive). Consider `C[C@@H]1CN([C@H](C)CO)C(=O)c2cc(NC(=O)Nc3ccc(F)cc3)ccc2O[C@@H](C)CCCCO[C@@H]1CN(C)Cc1ccc(Cl)c(Cl)c1`, for which the “activity change, negative = viability loss” value is 1.44% (inactive). Regarding `C[C@H](CO)N1C[C@H](C)[C@@H](CN(C)S(=O)(=O)c2cccc(F)c2)OCc2ccccc2-c2c(n(C)c3ccccc23)C1=O`, the “activity change, negative = viability loss” value was -2.01% (inactive). Consider `C[C@@H]1CN([C@H](C)CO)C(=O)c2cc(NC(=O)Cc3ccccc3)ccc2O[C@@H](C)CCCCO[C@@H]1CN(C)Cc1ccc(C(F)(F)F)cc1`, for which the “activity change, negative = viability loss” value was 17.7% (inactive). The same measure, in the same setting: the result for `C[C@@H]1CN([C@H](C)CO)C(=O)CCCn2cc(nn2)CO[C@H]1CN(C)C(=O)Nc1ccc(-c2cccs2)cc1` reads 17.8% (inactive); that for `C[C@H]1CCCCO[C@H](CN(C)C(=O)C2CCCCC2)[C@@H](C)CN([C@@H](C)CO)C(=O)c2cc(NS(=O)(=O)c3ccc(Cl)cc3)ccc2O1`, 2.83% (inactive); that for `C[C@@H]1CCCCO[C@@H](CN(C)S(=O)(=O)c2ccc(F)cc2)[C@H](C)CN([C@H](C)CO)C(=O)c2cc(NS(=O)(=O)c3ccc(Cl)cc3)ccc2O1`, 11.9% (inactive). On the same count and under the same terms, the result for `Cc1noc(C)c1S(=O)(=O)Nc1ccc2c(c1)C(=O)N([C@H](C)CO)C[C@@H](C)[C@H](CN(C)C(=O)Nc1ccc(C(F)(F)F)cc1)OCCCC[C@@H](C)O2` reads 7.9% (inactive).

Consider `C[C@@H]1CCCCO[C@H](CN(C)Cc2ccc(C(F)(F)F)cc2)[C@H](C)CN([C@@H](C)CO)C(=O)c2cc(NS(=O)(=O)c3ccc(Cl)cc3)ccc2O1`, for which the “activity change, negative = viability loss” value is 14.5% (inactive).

A short description of the next experiment: CMV-driven luciferase expression suppression in HEK293 – cell-based, luminescence, dry powder, counter-screen for Pax8 inhibitor project, dose response (AID 743020).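 Also: HEK293 cells stably expressing the CMV luciferase reporter.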 The settings on record: HEK293 CMV-luciferase reporter, SteadyGlo luminescence, 24 h; series mostly up to 35 µM; activity change, negative = inhibition: at the top concentration.
Turning to `C[C@@H]1CN([C@H](C)CO)C(=O)c2cc(NC(=O)Nc3ccc(F)cc3)ccc2O[C@@H](C)CCCCO[C@H]1CN(C)C(=O)NC1CCCCC1`, the “activity change, negative = inhibition” value is -31.3% (inactive). As for `Cc1ccc(S(=O)(=O)Nc2ccc3c(c2)C(=O)N([C@H](C)CO)C[C@@H](C)[C@H](CN(C)Cc2ccc(Cl)c(Cl)c2)OCCCC[C@H](C)O3)cc1`, the “activity change, negative = inhibition” value was -11.6% (inactive). For `COc1ccc(S(=O)(=O)Nc2ccc3c(c2)CC(=O)N([C@@H](C)CO)C[C@@H](C)[C@H](CN(C)Cc2ccc(C(F)(F)F)cc2)O3)cc1`, the “activity change, negative = inhibition” value is -8.61% (inactive). On to `C[C@@H]1CCCCO[C@@H](CN(C)C(=O)c2ccccc2)[C@H](C)CN([C@H](C)CO)C(=O)c2cc(NC(=O)Nc3ccc(C(F)(F)F)cc3)ccc2O1`, for which the “activity change, negative = inhibition” value is 9.11% (inactive).

In the case of `O=C(Cc1ccccc1)N1CC[C@H]2[C@H](CO)Nc3ccc(C4=CCCCC4)cc3[C@H]21`, the “activity change, negative = inhibition” value is -5.15% (inactive).

For `C[C@@H]1CCCCO[C@H](CN(C)CC2CCCCC2)[C@H](C)CN([C@@H](C)CO)C(=O)c2cc(NC(=O)Nc3ccccc3)ccc2O1`, the “activity change, negative = inhibition” value was 6.34% (inactive). The same measure, in the same setting: the result for `C[C@@H]1CN([C@H](C)CO)C(=O)c2cc(NC(=O)Nc3ccc(C(F)(F)F)cc3)ccc2O[C@@H](C)CCCCO[C@H]1CN(C)C(=O)NC1CCCCC1` reads -3.48% (inactive); that for `C[C@H]1CN([C@@H](C)CO)S(=O)(=O)c2ccc(C#Cc3ccc(F)cc3)cc2O[C@@H]1CN(C)C(=O)NC1CCCCC1`, 82.6% (inactive); that for `C[C@@H](O)C#Cc1ccc2c(c1)O[C@H](CN(C)Cc1ccc(-c3ccccc3)cc1)[C@@H](C)CN([C@@H](C)CO)S2(=O)=O`, 0.661% (inactive).

Consider `C[C@H]1CCCCO[C@H](CN(C)S(=O)(=O)c2ccc(F)cc2)[C@@H](C)CN([C@@H](C)CO)C(=O)c2cc(NS(=O)(=O)c3ccc(Cl)cc3)ccc2O1`, for which the “activity change, negative = inhibition” value was -14.7% (inactive). Still for that read-out and setting: with `C[C@@H]1CN([C@H](C)CO)C(=O)c2cc(NC(=O)Nc3ccc(C(F)(F)F)cc3)ccc2O[C@@H](C)CCCCO[C@H]1CN(C)S(=O)(=O)c1ccc(Cl)cc1` the figure was 12.2% (inactive); with `C[C@@H]1CN([C@H](C)CO)C(=O)c2cc(NS(=O)(=O)c3ccccc3)ccc2O[C@@H](C)CCCCO[C@@H]1CN(C)CC1CCCCC1`, 1.46% (inactive). As for `C[C@@H]1CN([C@H](C)CO)C(=O)c2cc(NC(=O)Nc3ccc(C(F)(F)F)cc3)ccc2O[C@@H](C)CCCCO[C@H]1CN(C)S(=O)(=O)c1ccccc1`, the “activity change, negative = inhibition” value was 1.75% [at 30 µM] (inactive). On to `C[C@@H]1CN([C@@H](C)CO)C(=O)c2cc(NS(=O)(=O)c3cccs3)ccc2O[C@@H](C)CCCCO[C@H]1CN(C)Cc1ccc(C(F)(F)F)cc1`, for which the “activity change, negative = inhibition” value was 5.17% (inactive).

As to `C[C@@H]1CCCCO[C@@H](CN(C)C(=O)Nc2ccc(C(F)(F)F)cc2)[C@H](C)CN([C@H](C)CO)C(=O)c2cc(NS(=O)(=O)c3ccc(F)cc3)ccc2O1`, the “activity change, negative = inhibition” value was -3.69% (inactive).

Consider `Cc1ccc(S(=O)(=O)N(C)C[C@H]2Oc3cc(C#Cc4ccncc4)ccc3S(=O)(=O)N([C@H](C)CO)C[C@H]2C)cc1`, for which the “activity change, negative = inhibition” value was -7.57% (inactive). Still for that read-out and setting: the result for `C[C@@H]1CN([C@H](C)CO)C(=O)c2cc(NC(=O)Nc3ccccc3)ccc2O[C@@H](C)CCCCO[C@H]1CN(C)C(=O)Nc1ccc(C(F)(F)F)cc1` reads -2.79% (inactive). On the same count and under the same terms, with `O=C(Nc1ccc(C(F)(F)F)cc1)Nc1ccc2c(c1)[C@@H]1C[C@H](CC(=O)N3CCc4ccccc4C3)O[C@H](CO)[C@@H]1O2` the figure was 15.6% [at 30 µM] (inactive). Still for that read-out and setting: with `CC(C)CC1NC(=S)N(Cc2ccccc2)C1=O` (configuration not stated) the figure was 8.02% (inactive).

Take `C[C@H](CO)N1C[C@H](C)[C@H](CN(C)Cc2ccc(C(F)(F)F)cc2)OCCCC[C@H](C)Oc2ccc(NC(=O)NC3CCCCC3)cc2C1=O`: the “activity change, negative = inhibition” value is 181% (inactive).

As for `C[C@@H]1CN([C@H](C)CO)C(=O)c2cc(NC(=O)c3ccccc3)ccc2O[C@@H](C)CCCCO[C@@H]1CN(C)Cc1ccc(C(F)(F)F)cc1`, the “activity change, negative = inhibition” value is 2.69% (inactive). The same measure, in the same setting: the result for `COc1ccccc1C(=O)Nc1ccc2c(c1)C(=O)N(C)[C@@H]1CC[C@@H](CC(=O)NCc3ccc(Cl)c(Cl)c3)O[C@H]1CO2` reads -1.55% (inactive); that for `C[C@@H]1CN([C@H](C)CO)S(=O)(=O)c2ccc(C#CC3CCCC3)cc2O[C@H]1CN(C)Cc1cccnc1`, 104% (inactive). As for `C[C@H]1CN([C@@H](C)CO)C(=O)Cc2cc(NC(=O)NC3CCCCC3)ccc2O[C@H]1CN(C)Cc1ccc(-c2ccccc2)cc1`, the “activity change, negative = inhibition” value was 3.36% (inactive). As for `C[C@H](CO)N1C[C@H](C)[C@H](CN(C)Cc2ccc(C(F)(F)F)cc2)OCCCC[C@H](C)Oc2ccc(NS(=O)(=O)c3ccc(F)cc3)cc2C1=O`, the “activity change, negative = inhibition” value was 1.33% (inactive). On the same count and under the same terms, the result for `COc1ccc(-c2ccc3c(c2)[C@@H]2[C@@H](CCN2S(=O)(=O)c2ccc(OC)cc2)[C@@H](CO)N3C)cc1` reads 1.06% (inactive); that for `C[C@@H]1CCCCO[C@H](CN(C)C(=O)Nc2ccc(C(F)(F)F)cc2)[C@@H](C)CN([C@@H](C)CO)C(=O)c2cc(NC(=O)Nc3ccc(C(F)(F)F)cc3)ccc2O1`, -5.17% (inactive); that for `CC(C)NC(=O)N(C)C[C@H]1OCCCC[C@@H](C)Oc2ccc(NC(=O)Nc3ccc(C(F)(F)F)cc3)cc2C(=O)N([C@@H](C)CO)C[C@H]1C`, -16.3% (inactive). Take `C[C@@H]1CN([C@H](C)CO)C(=O)c2cc(NC(=O)Nc3cccc4ccccc34)ccc2O[C@@H]1CN(C)C(=O)Nc1cccc2ccccc12`: the “activity change, negative = inhibition” value is 2.18% (inactive). On the same count and under the same terms, the result for `C[C@@H]1CN([C@H](C)CO)C(=O)c2cccc(NC(=O)Nc3cccc4ccccc34)c2O[C@@H]1CN(C)S(=O)(=O)c1ccc(Cl)cc1` reads -4.31% (inactive); that for `C[C@H]1CCCCO[C@H](CN(C)Cc2ccc(C(F)(F)F)cc2)[C@@H](C)CN([C@@H](C)CO)C(=O)c2cc(NS(=O)(=O)c3ccc(F)cc3)ccc2O1`, 2.73% (inactive). `C[C@@H]1CN([C@H](C)CO)C(=O)c2cc(NC(=O)Nc3ccc(F)cc3)ccc2O[C@@H](C)CCCCO[C@@H]1CN(C)Cc1ccc(Cl)c(Cl)c1`: the “activity change, negative = inhibition” value is -5.37% (inactive). Still for that read-out and setting: with `C[C@H](CO)N1C[C@H](C)[C@@H](CN(C)S(=O)(=O)c2cccc(F)c2)OCc2ccccc2-c2c(n(C)c3ccccc23)C1=O` the figure was -0.722% (inactive). As for `C[C@@H]1CN([C@H](C)CO)C(=O)c2cc(NC(=O)Cc3ccccc3)ccc2O[C@@H](C)CCCCO[C@@H]1CN(C)Cc1ccc(C(F)(F)F)cc1`, the “activity change, negative = inhibition” value was 7.04% (inactive). The same measure, in the same setting: the result for `C[C@@H]1CN([C@H](C)CO)C(=O)CCCn2cc(nn2)CO[C@H]1CN(C)C(=O)Nc1ccc(-c2cccs2)cc1` reads 10.3% (inactive); that for `C[C@H]1CCCCO[C@H](CN(C)C(=O)C2CCCCC2)[C@@H](C)CN([C@@H](C)CO)C(=O)c2cc(NS(=O)(=O)c3ccc(Cl)cc3)ccc2O1`, -6.19% (inactive); that for `C[C@@H]1CCCCO[C@@H](CN(C)S(=O)(=O)c2ccc(F)cc2)[C@H](C)CN([C@H](C)CO)C(=O)c2cc(NS(=O)(=O)c3ccc(Cl)cc3)ccc2O1`, 1.2% (inactive). For the molecule `Cc1noc(C)c1S(=O)(=O)Nc1ccc2c(c1)C(=O)N([C@H](C)CO)C[C@@H](C)[C@H](CN(C)C(=O)Nc1ccc(C(F)(F)F)cc1)OCCCC[C@@H](C)O2`, the “activity change, negative = inhibition” value is -1.76% (inactive). The same measure, in the same setting: with `C[C@@H]1CCCCO[C@H](CN(C)Cc2ccc(C(F)(F)F)cc2)[C@H](C)CN([C@@H](C)CO)C(=O)c2cc(NS(=O)(=O)c3ccc(Cl)cc3)ccc2O1` the figure was 3.5% (inactive).
